The text below walks through data of PubChem BioAssay AID795 (NMMLSC, 2007).

The campaign covered roughly 24,000 compounds. About 130 (0.54%) were called active. The full list was thinned out, with actives kept by preference. A number with no mark means an inactive call.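 The calls were made as follows: active = side scatter shift above 30%; inactive = the rest.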

The assay in a line: activators of LNCaP prostate cell differentiation, primary screen, flow cytometry side scatter (AID 795).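 Also: androgen-responsive LNCaP prostate cancer cells in charcoal-stripped serum medium; percent of cells past a gate set so DMSO wells show 10% shift; higher shift means more granular cells and more differentiation.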 As to conditions: 4 d, at 10 µM, hits give high values. (Flow cytometry measures light scatter and fluorescence of single cells or particles in a stream.)
Turning to `O=C(O)CCC(=O)Nc1ccc(N2CCOCC2)cc1`, the side scatter shift is 6%. The value for `Cc1cc(C)c(C)c(S(=O)(=O)Nc2ccc(O)cc2)c1C` was 3%. The figure for `C/C(=C(\C#N)C(=O)NCCCN1CCOCC1)N(C)C` is 13%; for `COc1ccc(OCc2ccc(-c3nc4ccccc4c(=O)n3N)o2)cc1` it is 6%; for `O=C(NCc1cccnc1)c1ccc(CS(=O)(=O)c2ccc(Br)cc2)o1` it is 4%. The figure for `CCCCn1c(=S)[nH]c2ncccc2c1=O` is 3%; for `O=c1ccn(Cc2ccccc2Cl)cc1` it is 3%.

In the case of `CCCN1CCN(C(=O)Cn2ncc3ccccc32)CC1`, the side scatter shift is 6%. For the molecule `CCn1c(=O)cc(OCC(=O)NCCCN2CCN(c3cccc(Cl)c3)CC2)c2ccccc21`, the side scatter shift is 27%. Turning to `COc1nc(Oc2ccc(=O)n(C)n2)nc(N(C)C)n1`, the side scatter shift is 10%.

Take `O=C(Nc1ccccc1C(F)(F)F)c1cc(-c2ccc(O)cc2)on1`: the side scatter shift was 5%. The figure for `CCOC(=O)CSc1nc2c(c(=O)n(C)c(=O)n2C)n1Cc1ccccc1F` is 11%. For `Cc1cccn2c(=O)c3cc(C#N)c(=O)n(CCCN4CCOCC4)c3nc12`, the side scatter shift was 4%. The value for `CCOC(=O)CNC(=O)CN1C(=O)CCSc2ccccc21` was 7%.

Regarding `Fc1ccc2nc(Nc3nc4c(s3)CCCC4)sc2c1`, the side scatter shift is 11%. For the molecule `CCOC(=O)c1ccc(NC(=O)Cn2nnc(-c3ccc(C)cc3)n2)cc1`, the side scatter shift was 12%.

For the molecule `Cn1c(=O)cc(OCCCC(=O)N2CCN(c3ccccn3)CC2)c2ccccc21`, the side scatter shift was 2%.

For `CCc1nnc(NC(=O)CSc2nnc(Cc3ccccc3)n2-c2ccc(OC)cc2)s1`, the side scatter shift is 6%.

As to `Cc1noc(C)c1S(=O)(=O)N1CCCC(C(=O)Nc2nccs2)C1` (stereo unspecified), the side scatter shift is 13%. On to `C/C(=N\O)C1(C)N(O)C(C)(C)C(c2ccc(Br)cc2)=[N+]1[O-]` (stereo unspecified), for which the side scatter shift was 11%.

As to `CCCN1Cc2cccc(C(=O)NCc3ccccc3)c2C1=O`, the side scatter shift is 9%. The figure for `COc1cccc(NS(=O)(=O)c2ccc3[nH]cc(C(=O)NCCCOC(C)C)c(=O)c3c2)c1` is 11%. With `O=C(OCc1ccccc1F)c1ccc2c(c1)OCCO2`, the side scatter shift is 10%. For `CCOC(=O)C1C(=O)C=C(c2ccc(OC)cc2)CC1c1ccco1` (stereo unspecified), the side scatter shift was 5%.

On to `CC(NC(=O)c1ccc(Cl)cc1)C(=O)N1CCCCC1` (stereo unspecified), for which the side scatter shift was 5%.

For the molecule `Cn1c(=O)cc(OCCCC(=O)N2CCN(Cc3ccc4c(c3)OCO4)CC2)c2ccccc21`, the side scatter shift was 12%. On to `COc1ccc(N=Cc2c(O)[nH]c3ccccc23)cc1OC`, for which the side scatter shift is 15%.

`CCOC(=O)Cn1c(N)c(C(=O)OC)sc1=S`: the side scatter shift is 0%.

As to `CCCN1CCN(CCCNC(=O)CN2C(=O)COc3ccccc32)CC1`, the side scatter shift was 7%. The figure for `CCOc1c(OC)cc(C2C(C#N)=C(N)Oc3n[nH]c(-c4ccncc4)c32)cc1OC` (stereo unspecified) is 4%; for `COc1ccccc1NC(=O)C1=C(C)Nc2ncnn2C1c1ccc(C)o1` (stereo unspecified) it is 16%; for `O=C(NCCCN1CCOCC1)c1cc(-c2ccc(Cl)cc2)on1` it is 8%. For `Cc1ccc(C(c2sc3nc(C)nn3c2O)N2CCN(c3ccccc3)CC2)cc1` (stereo unspecified), the side scatter shift is 10%. As for `CCN(c1ccc2c(c1)OCO2)S(=O)(=O)c1cc(Br)cc2c1N(C(=O)C1CC1)CC2`, the side scatter shift is 6%. Turning to `CCOc1ccc(NC(=O)N(CCC(C)C)C(C)c2ccco2)cc1` (stereo unspecified), the side scatter shift was 7%.

In the case of `COc1ccc(OC)c(N=Cc2c(O)[nH]c3ccccc23)c1`, the side scatter shift is 48% (active). With `CC(=O)NC(C)c1nc2ccccc2n1Cc1ccccc1F` (stereo unspecified), the side scatter shift is 7%. The value for `Fc1cc(F)c2nc(N3CCOCC3)sc2c1` was 5%. In the case of `O=C(CSc1nnc2ccccn12)c1ccccc1`, the side scatter shift was 3%. For `CC(NC(=O)COc1ccccc1)C(=O)NC1=NCCS1` (stereo unspecified), the side scatter shift was 13%.

For the molecule `CCCCN(CC)CCCNC(=O)CS(=O)(=O)Cc1nc(-c2cccc(OC)c2)oc1C`, the side scatter shift was 7%. Consider `O=C(NC(=O)c1ccc(Cl)c(Cl)c1)OC1CCS(=O)(=O)C1` (stereo unspecified), for which the side scatter shift is 6%. The value for `CCOC(=O)c1c(N)c(C#N)nn1-c1ccccc1C(=O)OC` was 6%; that for `Cc1ccc(N2CCN(c3ccc(C)cc3)C2c2ccccn2)cc1` was 16%. For `c1ccc(CCn2nnnc2CN2CCN(C3CCCC3)CC2)cc1`, the side scatter shift is 14%. For the molecule `COc1cc2ccccc2cc1C(=O)Nc1ccc(S(=O)(=O)Nc2cc(C)on2)cc1`, the side scatter shift is 12%. The figure for `COc1ccccc1CNC(=O)CCCNS(=O)(=O)c1cccc2nsnc12` is 4%.

As for `COc1cc2[nH]c(=O)n(CCC(=O)NC3CCN(Cc4ccccc4)CC3)c(=O)c2cc1OC`, the side scatter shift was 2%.

Turning to `O=C(CCN1C(=O)c2ccncc2C1=O)Nc1ccc2c(c1)OCCO2`, the side scatter shift was 13%.

Take `Cc1ccnc(N2C(=O)c3ccccc3C2Nc2ccc3c(c2)OCCO3)c1` (stereo unspecified): the side scatter shift is 7%. As to `COc1cccc(OCC(=O)Nc2ccccc2C(N)=O)c1`, the side scatter shift was 9%. The figure for `COc1ccc(CCNC(=O)c2ccc3c(c2)NC(=O)C(N2CCOCC2)S3)cc1OC` (stereo unspecified) is 18%; for `O=C(NC1CCCCC1)C1CCCN(S(=O)(=O)c2cccs2)C1` (stereo unspecified) it is 4%; for `COc1ccccc1-n1cnc2cc(NS(=O)(=O)c3ccccc3)ccc21` it is 11%. As for `O=C(Nc1cccnc1)c1noc2c1CCCCC2`, the side scatter shift is 12%. For the molecule `COc1ccc(CCNC(=O)CSc2nnc(CNC(=O)c3cccs3)o2)cc1OC`, the side scatter shift is 10%. The figure for `CC1(C)CN=C(N2CCN(c3ncnc4sc5c(c34)CCCC5)CC2)S1` is 4%; for `CCC(C)(C)n1nnnc1C(c1ccccc1OC)N1CCSCC1` (stereo unspecified) it is 10%; for `Nc1ccc(-n2nncc2-c2ccco2)cc1` it is 2%. The figure for `Cc1ccc(-c2nc(CS(=O)CC(=O)NC3CCCC3)c(C)o2)cc1` (stereo unspecified) is 7%; for `O=C1CSC(c2cccc(F)c2)N1c1ccccc1F` (stereo unspecified) it is 8%; for `Cc1nnc(C)n1/N=C/c1ccc(C(C)C)cc1` it is 18%. The value for `CC(C)Nc1nc(N(c2ccccc2)c2ccccc2)nc(-n2ccnc2)n1` was 10%; that for `COCCN(CC(=O)Nc1ccccc1C)S(=O)(=O)c1ccc(S(=O)(=O)N2CCCC2)cc1` was 3%; that for `Cc1ccc(C(=O)N(CN2CCCC2=O)c2ccc(F)cc2)cc1` was 15%. Consider `Cc1ncn(C23CC4CC(CC(O)(C4)C2)C3)n1`, for which the side scatter shift is 9%. For `CCOC(=O)C1CCCN(C(=O)c2ccc(CS(=O)(=O)c3ccc(Br)cc3)o2)C1` (stereo unspecified), the side scatter shift is 8%.

With `Cc1cc(=O)n(C)c(=O)n1CCCNc1ccccc1`, the side scatter shift was 9%.

With `Cc1cccc(C2c3c(n(C)c(=O)n(C)c3=O)N=C3c4ccccc4C(=O)C32)c1` (stereo unspecified), the side scatter shift is 36% (active). The figure for `CC(CCc1ccccc1)NC(=O)c1ccc(Br)o1` (stereo unspecified) is 5%; for `O=C(CCn1c(=S)[nH]c2ccccc2c1=O)NCCCN1CCCC1=O` it is 6%; for `Cc1ccc(S(=O)(=O)n2nc(OC(=O)C(C)(C)C)cc2N)cc1` it is 6%. The value for `CCN(CC)C(=O)c1sc(NC(=O)c2ccco2)c(C#N)c1C` was 7%; that for `CCN(CC)CCCNC(=O)c1cc(-c2cccc(Cl)c2)on1` was 33% (active). The value for `Cc1nc(NC(=O)C23CCC(C)(C(=O)O2)C3(C)C)sc1C` (stereo unspecified) was 4%; that for `CCOC(=O)N1CCC(NC(=O)Cc2cn(C)c3ccccc23)CC1` was 8%; that for `COc1ccc(NC(=O)C2CCCN(S(=O)(=O)c3cccc4cccnc34)C2)cc1` (stereo unspecified) was 6%.

Take `CC(=O)N1CCc2cc(S(=O)(=O)Nc3ccccc3N3CCN(C)CC3)ccc21`: the side scatter shift is 15%.

In the case of `CC(C)C[C@H](NC(=O)Nc1cccc(C(F)(F)F)c1)C(=O)O`, the side scatter shift is 12%.

Regarding `Cc1cc(C(=O)NCCCc2ccccc2)no1`, the side scatter shift was 4%.

Take `CCOC(=O)C1CCCN(C(=O)Cn2ncc3c(=O)oc4ccc(C)cc4c32)C1` (stereo unspecified): the side scatter shift was 5%. With `O=c1c(-c2ccccc2)coc2c(CN3CCOCC3)c(O)ccc12`, the side scatter shift was 9%.

As for `CCOC(=O)Nc1ccccc1N1C(=O)c2ccccc2C1=O`, the side scatter shift was 8%. Regarding `CCCS(=O)(=O)N1CCN(C(=O)c2cccs2)CC1`, the side scatter shift was 14%. For `COc1ccc(-c2nc(CS(=O)CC(=O)N3CCc4ccccc4C3)c(C)o2)cc1` (stereo unspecified), the side scatter shift is 11%.

As to `O=C(COC(=O)c1ccccc1C(=O)c1ccccc1)c1ccco1`, the side scatter shift is 7%.

Consider `Cn1c(=O)cc(SCC(=O)N2CCCC2)c2cc(Cl)ccc21`, for which the side scatter shift was 9%.

Regarding `Cn1c(CNC(=O)C(C)(C)C)nc2ccccc21`, the side scatter shift is 3%. Consider `CC12CN3CC(C)(CN(C1)C3c1ccc(Cl)cc1Cl)C2=O` (stereo unspecified), for which the side scatter shift was 7%. For the molecule `O=C(c1ccco1)N1CCN(c2cccc(Cl)c2)CC1`, the side scatter shift is 16%. The figure for `O=C(CSC1=Nc2ccccc2C2=NC(c3ccccc3)C(=O)N12)NCC1CCCO1` (stereo unspecified) is 8%. As to `CCc1c(C)nc(N2CCN(Cc3ccccc3)CC2)[nH]c1=O`, the side scatter shift is 8%. The figure for `CC(C)n1c(NCc2c[nH]c3ccccc23)nc2ccccc21` is 14%. Take `O=C(Cn1c(=O)n(Cc2ccco2)c(=O)c2ccccc21)NCC1CCCO1` (stereo unspecified): the side scatter shift is 3%. As for `COc1ccc(Cc2nnc(NC(=O)Cc3cccs3)s2)cc1`, the side scatter shift is 23%.

Turning to `CCCC1CC(C)(C(=O)Cn2[nH]c(=O)ccc2=O)OC1=O` (stereo unspecified), the side scatter shift was 1%.
